High-throughput results (PubChem)
Only a selection was taken, and hits are over-represented in it overall.
HT1080NT lethal: kills 2HG-producing HT-1080-NT fibrosarcoma cells. actives 1.6% (n = 360,000). HT-1080-NT fibrosarcoma viability, CellTiter-Glo ATP luminescence, 48 h. Potency, µM (top dose mostly 46.1 µM), without a hit: top-dose activity, negative = less viability, actives largely listed as cytotoxic. AID 686970;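 further: NT is the 2HG producing partner of a matched IDH1 knockdown line; potency means the concentration at half of the fitted maximal effect; 0% = DMSO-treated cells and -100% = media-only wells without cells; nearly all actives have a fitted effect of over 55% in size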
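Luminescent CellTiter-Glo readout after 48 hours of compound exposure at 37 degrees C defined viability of HT-1080-NT cells. Activity was normalized to DMSO wells and cell-free media wells; concentration-response curves were fitted and assigned curve classes.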
HT1080 IDH1KD tx: toxicity to HT-1080 IDH1 knockdown cells (counter line); HT-1080 IDH1 knockdown viability, ATP luminescence, 48 h; Potency, µM (series often up to 46.1 µM), for inactives: at the top dose activity, negative = toxicity, actives largely listed as cytotoxic; actives 2% (n = 360,000);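 further: potency means the concentration at half of the fitted maximal effect; 0% = DMSO wells and -100% = cell-free medium wells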
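After a 2 h attachment period, IDH1KD HT-1080 cells took pin-transferred compound for 48 h at 37 °C; ATP-based luminescence after 10 min room-temperature reagent incubation reported viability.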
IL1B secr inh: inhibitors of inflammasome signaling (IL-1 beta secretion); actives 4.7% (n = 360,000); THP-1 LPS/ATP IL-1B secretion, AlphaLISA, 16 h; active compounds read low; activity change, % at 57.5 µM; AID 743279; in the data active means activity change below about -50%; inconclusive means mostly about -30% to -49%
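THP-1 cells pretreated 1 hr with compounds (up to 57.5 uM final), then stimulated with LPS (250 ng/mL final) plus ATP (1.25 mM final); secreted IL-1B measured by AlphaLISA after 16 hr, decreased signal indicating inhibition.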
TDP1 cell CPT: DT40-hTDP1 cell growth loss with CPT. chicken DT40 Tdp1-/-;hTDP1 cells + 20 nM CPT, ATP luminescence, 48 h. Potency, µM (top dose mostly 46.2 µM), without a hit: top-dose activity change, negative = growth inhibition, most hits filed as inhibitors. actives 12% (n = 420,000). AID 686979; further: potency means the concentration at half of the fitted maximal effect; nearly all actives have a fitted effect of over 55% in size
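Chicken DT40 Tdp1-/- cells complemented with human TDP1, 400 cells/well, exposed to compounds plus 20 nM camptothecin for at least 48 h at 37 C; viability read as ATP content by CellTiter-Glo luminescence.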
TDP1 cell noCPT: qHTS for Inhibitors of human tyrosyl-DNA phosphodiesterase 1 (TDP1): qHTS in cells in absence of CPT; DT40 Tdp1-/- hTDP1 cells, no CPT, ATP luminescence, 48 h; Potency, µM (highest dose often 46.2 µM), inactives show at the highest dose activity change, negative = growth inhibition, hits mostly inhibitors; actives 15% (n = 420,000); further: potency means the concentration at half of the fitted maximal effect; nearly all actives have a fitted effect of over 55% in size
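Camptothecin absent (DMSO only). Human TDP1-complemented DT40 knockout cells, 400 cells/well, 37 °C for minimum 48 hr; ATP measured via CellTiter-Glo, 30 min dark incubation, luminescence.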
12-LOX inh: ALOX12 (human) lipoxygenase inhibition; Potency, µM (top dose mostly 108 µM), without a hit: top-dose activity change, negative = inhibition, actives largely listed as inhibitors; actives 1.1% (n = 580,000); P18054; purified 12hLO, xylenol orange hydroperoxide absorbance; further: potency means the concentration at half of the fitted maximal effect
Target sequence (P18054 whole entry, looked up): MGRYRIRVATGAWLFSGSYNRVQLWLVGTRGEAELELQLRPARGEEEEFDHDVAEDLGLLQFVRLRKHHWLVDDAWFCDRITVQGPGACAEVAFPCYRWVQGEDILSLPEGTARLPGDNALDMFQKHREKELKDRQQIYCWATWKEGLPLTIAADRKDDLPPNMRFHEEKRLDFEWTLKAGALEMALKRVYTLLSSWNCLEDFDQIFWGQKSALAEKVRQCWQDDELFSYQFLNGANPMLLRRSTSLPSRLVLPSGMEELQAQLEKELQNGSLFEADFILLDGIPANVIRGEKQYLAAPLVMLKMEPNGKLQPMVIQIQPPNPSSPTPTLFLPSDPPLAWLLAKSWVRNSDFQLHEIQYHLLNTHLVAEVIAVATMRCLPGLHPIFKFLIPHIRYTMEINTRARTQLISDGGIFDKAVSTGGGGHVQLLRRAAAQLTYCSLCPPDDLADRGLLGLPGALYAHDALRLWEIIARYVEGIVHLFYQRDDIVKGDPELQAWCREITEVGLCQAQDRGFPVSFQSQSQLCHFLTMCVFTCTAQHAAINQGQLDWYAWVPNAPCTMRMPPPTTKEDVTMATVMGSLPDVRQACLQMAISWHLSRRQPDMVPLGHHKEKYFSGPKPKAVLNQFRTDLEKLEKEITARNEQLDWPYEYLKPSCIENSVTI
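Purified human 12hLO (150 nM final) in 25 mM Hepes, 0.01% Triton X-100, pH 7.0 was preincubated 15 min at room temperature with compound. Then 40 uM arachidonic acid was added, 30 min. Hydroperoxide was read by Fe-XO absorbance ratio 573/405 nm.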
Starred values were filed as active, the others as inactive; i = inactive; ? = inconclusive; · = not tested or not shown; [ ] = remark or other dose. Unless noted, the call rests on the fitted dose curve; in most records, active means well fitted curve in the direction sought with a large enough effect; inconclusive means small, poorly fitted or top-dose-only effect, or another doubt; inactive means no such curve, though single readings can be large; an effect the other way counts as inactive or inconclusive. Unless noted, on the % scale 0 is the no-effect control and ±100 the full control effect.

SMILES	HT1080NT lethal	HT1080 IDH1KD tx	IL1B secr inh	TDP1 cell CPT	TDP1 cell noCPT	12-LOX inh
COc1ccc(-c2cc(-c3nc(-c4ccc(Br)cc4)no3)[nH]n2)c(OC)c1	·	·	·	·	·	6%
O=C(O)CCn1ncc2cc(OCC3CCN(C(=O)CC4CC4)CC3)ccc21	·	·	·	·	·	-17%[176 µM]
CCCOc1ccccc1C(=O)Nc1ccc(S(=O)(=O)N2CCN(C)CC2)cc1	-19%	-9%	-16	18µM*	16µM*	-10%
Cn1nc([N+](=O)[O-])nc1Sc1nnnn1-c1cccc(C(=O)O)c1	16%	21%	-9	2%	8%	-6%
CCCc1nc(SCc2cccnc2)c2c(=O)n(C)c(=O)n(C)c2n1	-2%	-3%	57	?	16µM*	15%
CCOc1cc(C(=O)NCc2ccccc2)ccc1OCC(=O)N1CCOCC1	-7%	4%	0	9%	4%	-11%
O=C(c1csnn1)N1CCC2(CC1)CN(C(c1ccccc1)c1ccccc1)C2	·	·	·	-15%	?	-17%[57.4 µM]
COc1ccc(-c2noc(Cn3c(=O)c4ccccc4n(CC(=O)Nc4cccc(C(F)(F)F)c4)c3=O)n2)cc1	·	·	·	?	16µM*	2%
COc1cc(-c2ccc(NC(C)=O)c(OC)c2)ccc1NC(C)=O	-20%	-12%	-3	-1%	-2%	0%
Cc1sc(NC(=O)c2ccco2)c(C(c2ccccc2)N2CCC(C)CC2)c1C (stereo not drawn)	?	?	-22	10µM*	6.5µM*	7%
CCOc1ccccc1NC(=O)CN(c1ccc(OC)c(OC)c1)S(=O)(=O)c1ccc(C)cc1	-7%	-7%	-7	?	?	-10%
O=C(CN1C(=O)C2(SCC(=O)N2c2ccc(Cl)cc2)c2ccccc21)NCCc1ccccc1 (stereo not drawn)	·	·	·	?	18µM*	-10%
Nc1c(Cl)cc(Nc2ncccc2[N+](=O)[O-])cc1Cl	·	·	·	·	·	1%
Cc1cccc(C)c1N1CCN(c2ccc3nnc(C(F)(F)F)n3n2)CC1	?	?	-19	21µM*	21µM*	?
COc1cccc([C@@H]2Nc3ccc(C(=O)O)cc3[C@@H]3C=CC[C@@H]32)c1OC	·	·	·	1%	0%	-22%
O=C(NC1(C(F)(F)F)N=C(c2ccccc2)N(Cc2ccco2)C1=O)c1ccccc1Cl (stereo not drawn)	·	·	·	·	·	-2%
CCCc1ccc2oc(C(=O)N(Cc3nccn3C)C(C)C)c(C)c2c1	-6%	1%	-7	5.2µM*	2.1µM*	1%
COc1ccccc1N1C(=O)c2ccccc2NC1c1cn(C)c(=O)n(C)c1=O (stereo not drawn)	·	·	·	·	·	-1%
CC(CC(=O)NCc1ccco1)S(=O)(=O)c1ccc2c(c1)CCN2C(=O)C1CC1 (stereo not drawn)	-26%	?	12	18µM*	?	-1%
CCCCn1c(=N)n(CCOc2ccccc2OC)c2ccccc21	·	·	·	2.9µM*	4.1µM*	-23%
Cc1ccc(S(=O)(=O)N2CCN(CCc3ccccc3)CC2)c(C)c1	?	-28%	-3	-4%	?	?
CCOC(=O)C1=CCN(S(=O)(=O)c2ccc(C)cc2)C1c1ccc(CC)cc1 (stereo not drawn)	?	?	0	?	18µM*	0%
CCCCOCCCNC(=O)Cn1cnc2c1c(=O)n(C)c(=O)n2C	·	·	·	·	·	-14%
O=C1c2ccccc2[C@@H]2Cc3csc[n+]3[C@H]12	-2%	0%	?	3.7µM*	5.2µM*	-7%
C=CCn1c(C)cc(C(=O)COc2ncnc3ccc(Br)cc23)c1C	·	·	·	·	·	15%
SMILES	HT1080NT lethal	HT1080 IDH1KD tx	IL1B secr inh	TDP1 cell CPT	TDP1 cell noCPT	12-LOX inh
Cc1nn(C(C)C(=O)NCc2ccccc2)c(C)c1[N+](=O)[O-] (stereo not drawn)	7%	22%	15	-25%	-1%	14%
CCn1c2ccccc2c2cc(NC(=O)c3cc(C)on3)ccc21	?	23µM*	?	?	18µM*	-2%
COc1ccc(CCN2C(=O)c3[nH]nc(-c4ccccc4O)c3C2c2ccc(OC)cc2)cc1 (stereo not drawn)	·	·	·	?	?	-1%
COc1ccc2sc(-c3ccc(N(C)C)cc3)c(C#CC(C)(C)O)c2c1	?	?	17	8.2µM*	8.2µM*	4%
O=C(CCC1CCCCC1)NCCN1C2=NC[C@H](Cc3ccccc3)N2C[C@H]1Cc1ccc(O)cc1	-8%	2%	-24	21µM*	18µM*	-25%
CC(C)(C)OC(=O)NCCCCCc1cn([C@@H](CO)C(=O)NCCCCCCCCCCC(=O)N2CCN(C(=O)OC(C)(C)C)CC2)nn1	16µM*	16µM*	0	2.6µM*	2.3µM*	1%
Cc1ccc(C2CC(=O)CC(c3ccc(C)cc3C)S2)c(C)c1 (stereo not drawn)	·	·	·	·	·	7%
O=C(N/N=C/c1ccccc1F)C(=O)N1CCCCCC1	7%	0%	17	37%	8%	-24%
O=C1NC2(C(=O)Nc3ccc(F)c(Cl)c3)CCC(=O)N2c2ccccc21 (stereo not drawn)	·	·	·	·	·	49%
O=C(NCCc1ccccc1)c1nc(-c2ccc(Cl)cc2)n2c1CCCCC2	·	·	·	12µM*	10µM*	-25%
CCc1nnc(NC(=O)Cc2c(C)c3ccc(OC)c(OC)c3oc2=O)s1	·	·	·	·	·	-20%
CCOC(=O)c1cnc2ccc(C(=O)OC)cc2c1NCCN1CCOCC1	-2%	14%	-27	?	-18%	-5%
O=C(CC1CCCCC1)N1CCCC(c2nc(-c3ccc(S(=O)(=O)N4CCCC4)cc3)no2)C1 (stereo not drawn)	?	-15%	-77*	23µM*	16µM*	?
O=C(O)CC(c1ccncc1)c1c[nH]c2ccccc12 (stereo not drawn)	·	·	·	·	·	3.5µM*
Cn1cc(CN2CCN3C(=O)N(Cc4ccc(F)cc4)C[C@H]3C2)cn1	·	·	·	·	·	9%[176 µM]
CCN(CC)C(=O)c1ccccc1NC(=O)c1cccc(S(=O)(=O)N(CC)CC)c1	-4%	0%	-16	-16%	-10%	-12%
CCOc1ccc(C(C)=O)cc1CSC(=N)N	-10%	0%	4	?	21µM*	-15%
O=C(COc1ccc(F)cc1)N1CCC2(CC1)NC(=O)N(c1ccc(F)cc1)N2	·	·	·	·	·	2.5µM*
FC(F)(F)c1ccc(/C=N/N2CCN(Cc3ccccc3)CC2)cc1	-16%	-23%	-60*	5%	-22%	0%
Cc1ccccc1NNC(N)=S	0%	0%	?	21µM*	23µM*	?
Clc1ccc(-c2csc3ncnc(NCCN4CCOCC4)c23)cc1	?	-27%	-7	18µM*	13µM*	-3%
